# eIF4E-4G inh: eIF4E–eIF4G protein interaction inhibitors, primary screen, biochemical, uHTS, TR-FRET, eIF4GI fragment; AID 782, 2007; Eukaryotic translation initiation factor 4E (Mus musculus) + Eukaryotic translation …; hit rate 0.37% among 220,000; TR-FRET eIF4E-eIF4GI(517-606) binding, 2 h; inhibition, % at 21.7 µM;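 note: 0% = full FRET control wells and 100% = background wells lacking eIF4GI fragment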
# Mcl1 Bid PPI: Mcl-1/Bid binding inhibitors, primary screen, biochemical, TR-FRET, 1536-well | TR-FRET Mcl-1/Bid-Dy647 peptide binding | inhibition, % at 21.7 µM | hit rate 0.97% among 220,000 | AID 1021, 2008;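 active = compounds that cut the binding signal by more than half at the single screening dose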;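 note: His-tagged Mcl-1 with europium anti-His antibody binding Bid BH3 peptide; 0% = Mcl-1 plus peptide wells and 100% = peptide-only wells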
# Target sequence (Q07820 whole entry, looked up): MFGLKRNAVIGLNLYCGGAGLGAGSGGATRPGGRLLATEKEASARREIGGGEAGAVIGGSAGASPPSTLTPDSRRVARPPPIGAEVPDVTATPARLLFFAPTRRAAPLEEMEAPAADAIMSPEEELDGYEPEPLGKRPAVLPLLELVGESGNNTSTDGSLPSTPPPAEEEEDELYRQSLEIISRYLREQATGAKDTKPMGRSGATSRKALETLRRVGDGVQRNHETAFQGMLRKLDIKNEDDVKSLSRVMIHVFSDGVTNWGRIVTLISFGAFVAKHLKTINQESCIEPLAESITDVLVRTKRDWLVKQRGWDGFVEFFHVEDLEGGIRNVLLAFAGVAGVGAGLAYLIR
# 14-3-3 Bad inh: inhibitors of 14-3-3 zeta/Bad binding, primary screen, biochemical, TR-FRET, bovine 14-3-3 zeta; inhibition, % at 21.7 µM; TR-FRET 14-3-3zeta/Dy647-pBad peptide displacement, 1 h; hit rate 0.71% among 220,000; AID 781, 2007; 14-3-3 protein zeta/delta (Bos taurus), P63103;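 active = inhibition above about 70%, limit read from the data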;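 note: 0% = full 14-3-3 plus peptide FRET controls and 100% = background without 14-3-3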
# Target sequence (P63103 whole entry, looked up): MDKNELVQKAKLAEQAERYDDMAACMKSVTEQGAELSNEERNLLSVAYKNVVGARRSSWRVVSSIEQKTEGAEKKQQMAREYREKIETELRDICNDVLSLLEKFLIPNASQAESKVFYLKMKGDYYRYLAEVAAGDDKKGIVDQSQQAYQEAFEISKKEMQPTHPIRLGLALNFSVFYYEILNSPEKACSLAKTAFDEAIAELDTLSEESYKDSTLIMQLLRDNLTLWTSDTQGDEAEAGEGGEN
# Mcl1-Noxa inh: Mcl-1/Noxa binding inhibitors, primary screen, biochemical, TR-FRET, 1536-well. TR-FRET Mcl-1/Noxa peptide binding, 2 h. hit rate 1.5% among 220,000. Induced myeloid leukemia cell differentiation protein Mcl-1 (Homo sapiens), Q07820. inhibition, % at 21.7 µM;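 active = compounds that cut the protein-peptide binding signal by more than 50% relative to plate controls in a single-dose test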;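 note: His-tagged Mcl-1 with rhodamine Noxa BH3 peptide and terbium anti-His antibody; 0% = Mcl-1 plus Noxa peptide wells and 100% = peptide-only wells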
# Bim-Mcl-1: inhibitors of Bim peptide binding to Mcl-1, primary screen, biochemical, bead-based flow cytometry, multiplex | inhibition, % at 10 µM | hit rate 0.1% among 190,000 | Induced myeloid leukemia cell differentiation protein Mcl-1 (Homo sapiens), Q07820 | Bim peptide-Mcl-1 binding; in the data active = inhibition above about 40%;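 note: 0% = no compound tracer wells and 100% = peptide blocker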
# p47phox inh: p47phox/p22phox peptide binding inhibitors, primary screen, biochemical, uHTS, NADPH oxidase regulatory subunit; inhibition, % at 24.7 µM; AID 1274, 2008; hit rate 0.53% among 220,000; Neutrophil cytosol factor 1 (Homo sapiens), P14598; fluorescence polarization, 2 h;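 note: 0% = p47phox with labelled peptide and 100% = labelled peptide alone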
# The depositor's hits bear a star; / = no result shown; ! = a repeat was not active; [ ] = remark or other dose. The list is not random: actives were taken first. Their share in the collection is about 3.4%.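 Rule for the calls, unless noted: active = inhibition above about 30% (limit read from the data); inactive = the rest.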
SMILES,eIF4E-4G inh,Mcl1 Bid PPI,14-3-3 Bad inh,Mcl1-Noxa inh,Bim-Mcl-1,p47phox inh
CCOC(=O)C1(CCCc2ccccc2)CCN(C2CCN(C(C)=O)CC2)CC1,0,-65,2,-28,-1,22
O=[N+]([O-])c1cccc(S(=O)(=O)NCC2CCCO2)c1 (stereo not given),-1,-20,0,-13,51*,-11
Cc1nc(SCC(=O)Nc2cccnc2Cl)nc(C)c1C,-2,-10,-4,9,-1,-11
CC(=O)N1CC(=O)N(Cc2ccccc2)/C(=C/c2ccccc2)C1=O,2,-27,1,-9,0,134*
CC(=O)c1c(O)c2ccccc2n(C)c1=O,1,-21,3,51*,0,-5
CCOc1cc(/C=C2\SC(=O)N(c3ccc(O)cc3)C2=O)ccc1O,1,-29,-8,19,/,-25
CCOc1ccccc1Nc1nnc(Cc2ccccc2Cl)c(=O)[nH]1,-13,53*,2,25,-8,7
Cc1ccc(NC(=O)CN(C)C(=S)NC2CC2)cc1,5,-39,-15,-1,-1,0
COc1ccc(C(=O)NCCN2C(=O)S/C(=C\c3cccnc3)C2=O)cc1[N+](=O)[O-],3,-6,0,4,/,-11
N=C(c1cccc([N+](=O)[O-])c1)N1CCCCC1,0,-12,-1,-13,-3,-3
CCC(SC1=Nc2ccccc2C2=NC(CC(C)C)C(=O)N12)C(=O)Nc1ccc2c(c1)OCO2 (stereo not given),0,-35,2,62*,-3,-37
CCCN(CCC)C(C)C(=O)NCC1(c2ccccc2)CCCC1 (stereo not given),2,6,4,10,-5,-5
S=c1[nH]c(-c2ccccc2)cn1/N=C/c1ccncc1,0,-24,1,27,/,-2
COc1cccc(NC(=O)Nc2ccc(C(C)(C)C)cc2)c1,66*,-30,-3,3,-2,-23
CCOC(=O)CSc1nnc(NC(=O)c2cc([N+](=O)[O-])cc([N+](=O)[O-])c2)s1,-3,-24,11,17,-2,36*
COc1ccc2cc3c(N)c(C(=O)NCc4ccco4)sc3nc2c1,1,-15,10,63*,1,-23
Clc1cccc(CON/C=N/c2ncnc3sccc23)c1,10,2,2,5,0,-8
Cc1cccc(NC(=S)NC2CCN(Cc3ccccc3)CC2)c1C,1,20,-1,-22,-9,-8
Cc1cc(=O)n2[nH]c(-c3ccc(F)cc3)cc2n1,-4,-19,4,6,-4,-2
N=C1S/C(=C\c2ccc(-c3cccc(Cl)c3)o2)C(=O)N1c1nccs1,12,91*,74*[fluorescence artefact?],88*,0,18
O=C(CCS(=O)(=O)c1ccccc1)Nc1ccccc1-c1nc2ccccc2s1,3,75*,0,21,-4,-1
COCCNc1ccc(N2C(=O)CCCC2=O)cc1[N+](=O)[O-],1,5,-6,-3,1,-3
Cc1ccccc1OCc1nc2ccccc2c(=O)n1/N=C/c1cn[nH]c1-c1ccc(Br)cc1,4,-1,7,13,4,-10
Cc1cnc([N+](=O)[O-])n1CCOC(=O)NC(=O)c1ccccc1,-3,8,-8,-1,2,0
CSC1=NSC2=NC(=O)/C(=C/c3coc4ccc(O)cc4c3=O)C(=N)N12,14,-52,32,62*,6,-54
SMILES,eIF4E-4G inh,Mcl1 Bid PPI,14-3-3 Bad inh,Mcl1-Noxa inh,Bim-Mcl-1,p47phox inh
O=S(=O)(Nc1nccs1)c1ccc(Nc2nnc(-c3ccccc3)c3ccccc23)cc1,-4,16,25,68*,-5,-8
NC(=O)COC(=O)c1c2c(nc3ccccc13)CCC2,8,-31,4,57*,0,-2
CCN(CC)c1ccc(NC(=S)Nc2ccc(F)cc2)cc1,-5,-54,-11,12,-6,-6
CCCCOc1ccc(C(=O)NCCC(=O)NCCCC(=O)OCC)cc1,-7,94*,0,3,/,-10
CCCCc1ccc(-c2csc(/C(C#N)=C\c3ccc(C)o3)n2)cc1,-3,-9,-4,-12,-2,-51
CC(C)Oc1ccc2c(=O)c(-c3ccccc3)coc2c1,-1,64*!,-9,44,-3,2
N#C/C(=C\c1coc2ccc(O)cc2c1=O)C(=O)Nc1nc2ccccc2s1,21,-72,43,19,/,-87
O=C1/C(=C/c2ccc([N+](=O)[O-])cc2)C=C(c2ccccc2)N1c1ccccc1,-4,-6,0,3,-1,-96
OCCC1CN(Cc2cc(F)ccc2-n2cccn2)CCN1C1CCCC1 (stereo not given),6,-24,9,-18,/,3
O=C(COc1ccc(Cl)cc1Cl)c1ccc[nH]1,2,-3,-1,4,/,-9
Cc1ccc(C(=O)NNC(=O)CCC(=O)Nc2cc(C)on2)cc1,5,86*,-2,4,-4,0
Cc1ccc(C(=O)ONc2ccc(N=NC(=O)c3ccccc3O)cc2)cc1,-47,102*,26,81*,3,11
O=C(Nc1ccc(-c2nc3cc(Cl)ccc3c(=O)o2)cc1)c1ccco1,-3,72*,31,-20,-5,24
CN(C)c1ccc(-c2nnc(-c3ccc(S(=O)(=O)C(F)F)cc3)o2)cc1,-32,73*,15,27,1,-6
COc1cccc(-c2cc(C(F)(F)F)nc(N3CCOCC3)n2)c1,3,-24,-5,-15,0,-8
CCOc1cc(/C=C2\C(=O)NN(c3ccccc3)C2=O)cc([N+](=O)[O-])c1O,2,-12,24,51*,0,-14
O=C(NN1C(=O)/C(=C/C=C/c2ccco2)SC1=S)c1ccncc1,37*,26,71*,99*,/,-84
Cc1ccc(C(=O)NC2c3ccccc3-c3ccccc32)cc1,-3,-20,5,2,-4,-13
COc1cc(/C=C2/SC(N)=NC2=O)ccc1Oc1ccc([N+](=O)[O-])cc1[N+](=O)[O-],2,67*,47,60*,-4,-17
N/C(=N\OC(=O)CC1CCCCC1)c1ccncc1,1,2,3,1,11,-2
O=[N+]([O-])c1cccc(C(=Nc2ccccc2)NO)c1,-2,-24,2,7,-4,0
CCCC(C(=O)O)N1C(=O)/C(=C/c2cccn2C)SC1=S (stereo not given),4,1,-9,52*,-2,-89

# High-throughput results from PubChem BioAssay.
